IDE exosite inh: displaces the probe from the exo-site of human IDE; P14735; purified IDE, FL-6b probe fluorescence polarization; hits give low values; z-score at 20 µM; 6.3% of 17,000 active; AID 1259349;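 active means z-score of -3 or lower, meaning strong loss of probe binding signal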;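 further: His-tagged human IDE residues 42-1019 made in E. coli with 30 nM FL-6b probe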
Target sequence (P14735 42-1019 limits assumed): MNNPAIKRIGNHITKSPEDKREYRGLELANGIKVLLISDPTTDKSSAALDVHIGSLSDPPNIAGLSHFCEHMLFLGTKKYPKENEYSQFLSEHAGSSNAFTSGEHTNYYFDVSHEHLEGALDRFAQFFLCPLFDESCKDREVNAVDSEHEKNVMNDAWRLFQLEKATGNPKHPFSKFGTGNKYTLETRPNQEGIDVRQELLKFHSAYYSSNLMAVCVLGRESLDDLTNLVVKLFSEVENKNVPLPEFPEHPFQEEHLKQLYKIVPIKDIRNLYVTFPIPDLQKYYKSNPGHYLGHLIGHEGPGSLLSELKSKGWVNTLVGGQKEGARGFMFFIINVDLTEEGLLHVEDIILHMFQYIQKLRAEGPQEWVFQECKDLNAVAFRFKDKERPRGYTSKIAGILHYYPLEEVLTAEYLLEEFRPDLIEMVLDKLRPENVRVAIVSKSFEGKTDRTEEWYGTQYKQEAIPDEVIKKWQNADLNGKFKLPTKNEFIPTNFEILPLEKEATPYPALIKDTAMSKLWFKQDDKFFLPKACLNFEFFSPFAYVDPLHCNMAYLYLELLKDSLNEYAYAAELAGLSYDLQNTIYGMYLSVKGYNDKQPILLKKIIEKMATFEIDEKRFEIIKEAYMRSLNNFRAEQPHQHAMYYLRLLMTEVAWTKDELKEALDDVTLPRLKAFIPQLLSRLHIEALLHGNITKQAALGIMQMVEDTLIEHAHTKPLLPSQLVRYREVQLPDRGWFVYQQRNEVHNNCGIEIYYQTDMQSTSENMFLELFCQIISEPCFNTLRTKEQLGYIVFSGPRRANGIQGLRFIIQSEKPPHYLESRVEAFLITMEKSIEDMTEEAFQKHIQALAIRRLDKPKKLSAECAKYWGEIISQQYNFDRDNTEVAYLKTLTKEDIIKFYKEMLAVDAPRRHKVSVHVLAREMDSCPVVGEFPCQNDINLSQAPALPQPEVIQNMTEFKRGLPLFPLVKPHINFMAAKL
Numbers stand for hits; . = inactive; ! = a repeat was not active. Many of the other results were omitted from the sample, so hits are more common in it than they were.

SMILES	IDE exosite inh
O=C(CN1CCOCC1)N1CCCCN2[C@@H](CO)[C@H](c3ccc(-c4ccccc4F)cc3)[C@@H]2C1	.
O=C(C1CCCCC1)N1CC(=O)N2[C@H](CO)[C@H](c3ccc(C#CCc4ccccc4)cc3)[C@H]2C1	.
O=C(c1cccnc1)N1CC(=O)N2[C@H](CO)[C@@H](c3ccc(-c4cccnc4)cc3)[C@H]2C1	.
O=C(C[C@H]1CC[C@@H](NC(=O)C2CC2)[C@H](CO)O1)Nc1ccccc1	.
COc1ccc(-c2ccc([C@H]3[C@H](C#N)N(C(=O)c4cccc(F)c4)[C@H]3CO)cc2)cc1	.
OC[C@@H]1[C@@H](c2ccc(C#Cc3ccccc3)cc2)[C@H]2CN(CC3CCOCC3)CCCCN12	.
CN(C)CC(=O)N1CC(=O)N2[C@@H](CO)[C@H](c3ccc(-c4ccc(C#N)cc4)cc3)[C@@H]2C1	.
COc1ccccc1-c1ccc([C@@H]2[C@@H](C#N)N(C(=O)C3CCOCC3)[C@H]2CO)cc1	-9.78
CS(=O)(=O)N1[C@H](C#N)[C@H](c2ccccc2)[C@@H]1CO	.
COc1ccccc1-c1ccccc1[C@@H]1[C@@H](C#N)N(C(=O)C2CC2)[C@@H]1CO	.
O=C(CC1CC1)N1CC(=O)N2[C@H](CO)[C@@H](c3ccc(C#Cc4ccccc4)cc3)[C@H]2C1	-6.4
Cc1cccc(S(=O)(=O)N2CCCCN3[C@H](CO)[C@H](c4ccc(-c5cccnc5)cc4)[C@H]3C2)c1	.
CN(C)C(=O)c1cccc(-c2ccc([C@@H]3[C@@H](CO)N(C(=O)C4CCC4)[C@H]3C#N)cc2)c1	.
Cc1ccccc1-c1ccc([C@H]2[C@@H](CO)N3CCCCN(S(=O)(=O)Cc4ccccc4)C[C@@H]23)cc1	.
CC(C)C#Cc1ccc([C@H]2[C@H](CO)N3C(=O)CN(C(=O)NC4CCCC4)C[C@@H]23)cc1	.
O=C(Nc1ccc2c(c1)[C@@H]1C[C@@H](CC(=O)N3CCc4ccccc4C3)O[C@@H](CO)[C@@H]1O2)c1ccc2c(c1)OCO2	.
Cc1ccc(CN2CC(=O)N3[C@H](C2)[C@@H](c2ccc(Br)cc2)[C@@H]3CO)cc1	.
COc1ccccc1-c1ccc([C@H]2[C@@H](CO)N(C(=O)NC(C)C)[C@H]2C#N)cc1	-16.3
C[C@@H](O)C#Cc1ccc([C@@H]2[C@H](CO)N3CCCCN(CC4CCOCC4)C[C@@H]23)cc1	.
COc1ccccc1-c1ccc([C@H]2[C@@H](CO)N3CCCCN(C(=O)CN4CCOCC4)C[C@H]23)cc1	.
COc1ccc(-c2ccc([C@@H]3[C@@H](CO)N(C(=O)C4CCCCC4)[C@H]3C#N)cc2)cc1	.
O=C(Cc1ccncc1)N1CC(=O)N2[C@H](CO)[C@H](c3ccc(-c4cccc(F)c4)cc3)[C@@H]2C1	.
CS(=O)(=O)N1CCCCN2[C@H](CO)[C@H](c3ccc(C4=CCCC4)cc3)[C@@H]2C1	.
CO[C@H]1CN(C)C(=O)c2cc(NC(=O)c3cnccn3)ccc2OC[C@@H](C)NC[C@H]1C	.
OC[C@H]1[C@@H](c2ccc(/C=C/c3ccccc3)cc2)[C@@H]2CN(Cc3cccnc3)CCCCN12	-4.4
SMILES	IDE exosite inh
Cc1ccccc1-c1ccc(C2[C@@H]3CN(Cc4cocn4)C[C@H]2N3)cc1 (some centres not stated)	-3.01!
O=C(C1CCC1)N1CC(=O)N2[C@H](CO)[C@H](c3ccc(C#Cc4cccc(F)c4)cc3)[C@@H]2C1	.
Cc1ccccc1S(=O)(=O)N1CCCCN2[C@H](CO)[C@@H](c3ccc(-c4cncnc4)cc3)[C@H]2C1	.
O=C(Nc1ccccc1)N1CCCCN2[C@H](C1)[C@@H](c1ccc(C#Cc3cccnc3)cc1)[C@@H]2CO	.
O=C(Cc1ccccc1)N1CC(=O)N2[C@H](C1)[C@@H](c1ccc(-c3cccc(F)c3)cc1)[C@@H]2CO	-3.5
COc1ccccc1-c1ccccc1[C@H]1[C@@H](C#N)N(C(=O)CN(C)C)[C@@H]1CO	.
COCC(=O)N1CC2(CCN(Cc3ccccc3)CC2)c2c([nH]c3cc(OC)ccc23)[C@@H]1CO	.
O=C(C1CCCCC1)N1CC(=O)N2[C@H](CO)[C@H](c3ccc(-c4cccnc4)cc3)[C@H]2C1	-4.7
N#Cc1ccc(-c2ccc([C@H]3[C@@H](CO)N4CCCCN(S(=O)(=O)c5ccccc5)C[C@@H]34)cc2)cc1	.
N#C[C@H]1[C@@H](c2ccc(-c3ccccc3F)cc2)[C@H](CO)N1C(=O)C1CC1	.
O=C(Cc1ccccn1)N1CC[C@@H]2[C@H]1c1cc(-c3cccc(F)c3)ccc1N[C@@H]2CO	.
COc1ccc(-c2ccc([C@H]3[C@@H](CO)N4C(=O)CN(C(=O)C5CCOCC5)C[C@@H]34)cc2)cc1	.
OC[C@H]1[C@@H](c2ccc(-c3ccccc3F)cc2)[C@H]2CN(Cc3cccnc3)CCCCN21	.
O=C(CC1CC1)N1CC(=O)N2[C@H](C1)[C@H](c1ccc(/C=C/c3ccccc3)cc1)[C@@H]2CO	-3.8
O=C(c1ccc(F)cc1)N1CC(=O)N2[C@@H](CO)[C@H](c3ccc(C#CC4CCCCC4)cc3)[C@@H]2C1	.
Cc1cccc(S(=O)(=O)N2CCCCN3[C@H](CO)[C@H](c4ccc(-c5cccnc5)cc4)[C@@H]3C2)c1	.
Cc1ccccc1-c1ccc([C@H]2[C@@H](CO)N3CCCCN(Cc4cccnc4)C[C@H]23)cc1	-11
COc1cccc(C#Cc2ccc([C@@H]3[C@@H](CO)N4C(=O)CN(C(=O)Cc5cccnc5)C[C@H]34)cc2)c1	.
COc1ccccc1-c1ccc([C@H]2[C@@H](CO)N(C(=O)C3CCCCC3)[C@H]2C#N)cc1	-3.28
O=C1N[C@@H](c2ccccc2)COCc2cnnn2CC[C@@H]1Cc1ccc(C(F)(F)F)cc1	.
COc1ccccc1NC(=O)N1CC(=O)N2[C@H](CO)[C@H](c3ccc(C#CC4CC4)cc3)[C@@H]2C1	.
COc1cccc(NC(=O)Nc2ccc3c(c2)C(=O)N(C)C[C@@H](OC)[C@H](C)CN[C@H](C)CO3)c1	.
O=C(Nc1ccc2c(c1)[C@@H]1C[C@@H](CC(=O)N3CCCCC3)O[C@H](CO)[C@@H]1O2)NC1CCCCC1	.
COCC(=O)N1CC(=O)N2[C@H](CO)[C@H](c3ccc(C#Cc4cccnc4)cc3)[C@H]2C1	.
CC(=O)NC[C@H]1[C@H](c2ccc(C3=CCCC3)cc2)[C@@H](CO)N1Cc1cccnc1	.
SMILES	IDE exosite inh
COc1ccc2c3c([nH]c2c1)[C@H](CO)N(Cc1cccc(F)c1)CC31CCN(C(C)=O)CC1	-6.6
O=C(Nc1ccccc1Cl)N1C[C@@H]2[C@H](c3ccccc31)[C@@H](CO)N2C(=O)c1cccnc1	.
O=C(C[C@@H]1C=C[C@@H](NC(=O)c2ccncc2)[C@@H](CO)O1)NCC1CC1	.
N#C[C@H]1[C@H](c2ccccc2)[C@@H](CO)N1C(=O)Nc1cccc(F)c1	.
COCC#Cc1ccc([C@@H]2[C@H]3CN(C(=O)C4CC4)CC(=O)N3[C@H]2CO)cc1	.
OC[C@@H]1[C@@H](c2ccccc2)C2(CN(Cc3ccccn3)C2)N1CCC(F)(F)F	.
C[C@@H]1CN([C@H](C)CO)C(=O)c2cc(C3=CCCCC3)cnc2O[C@@H]1CN(C)S(=O)(=O)c1cn(C)cn1	.
CC(C)C#Cc1ccc([C@@H]2[C@H](CO)N3C(=O)CN(C(=O)c4ccc5c(c4)OCO5)C[C@@H]23)cc1	.
COc1ccccc1-c1ccc([C@@H]2[C@@H](CO)N(C(=O)C3CCOCC3)[C@H]2C#N)cc1	-10.5
CCS(=O)(=O)N1CC2(CN(Cc3ccccc3F)[C@H](CO)c3[nH]c4cc(OC)ccc4c32)C1	.

From PubChem BioAssay
